# Source: the supplement of paper PMC10849652
# The full data set covers some 7,900 targets. This sample favours those with a hit. About 0.6% of all pairs of compound and target were hits. Unmarked numbers belong to inactive results.
# Assays:
# Test in all cases: log2 fold change, soluble protein after heating vs DMSO (PISA); higher = thermal stabilisation; K562 cells, 10 uM, 30 min; active = over 0.2 and 3.5 SD of the protein, either way, in both replicates (recomputed)
# [1] = compound: NC(=O)Nc1cc(-c2cccc(F)c2)sc1C(=O)N[C@H]1CCCNC1
# In short: (§1)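 K562 cells at 2×10^6 cells/mL were treated for 30 min with 10 μM compound, and aliquots were heated for 3 min over 48°C-58°C before pooling. Extraction used PBS with 0.5% NP-40 at 4°C, and soluble protein was the supernatant after 21,000xg for 90 min, measured by TMTpro 16plex LC-MS/MS with channel sums equalised. Thermal stability values, relative to control samples and from duplicates, are log2 fold changes.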
# [2] = compound: NC(=O)c1cnc(N[C@@H]2CCCC[C@@H]2N)nc1Nc1cccc(-n2nccn2)c1
# In short: as §1
# [3] = compound: NC1(c2ccc(-c3nc4ccn5c(=O)[nH]nc5c4cc3-c3ccccc3)cc2)CCC1
# In short: as §1
# [4] = compound: NCC(=O)Nc1ccc(-n2nc(C(F)(F)F)cc2-c2ccc3c(ccc4ccccc43)c2)cc1
# In short: as §1
# entinostat = compound: Nc1ccccc1NC(=O)c1ccc(CNC(=O)OCc2cccnc2)cc1 [entinostat]
# In short: as §1
# vorinostat = compound: O=C(CCCCCCC(=O)Nc1ccccc1)NO [vorinostat]
# In short: as §1
# citarinostat = compound: O=C(CCCCCCNC(=O)c1cnc(N(c2ccccc2)c2ccccc2Cl)nc1)NO [citarinostat]
# In short: as §1
# silmitasertib = compound: O=C(O)c1ccc2c(c1)nc(Nc1cccc(Cl)c1)c1ccncc12 [silmitasertib]
# In short: as §1
# [5] = compound: O=C1NC(=O)C(c2cnc3ccccn23)=C1c1cn2c3c(cc(F)cc13)CN(C(=O)N1CCCCC1)CC2
# In short: as §1
# [6] = compound: c1cc(OCCN2CCCCC2)cc(-c2n[nH]c3ccc(-c4nnc[nH]4)cc23)c1
# In short: as §1
# UniProt P08047, sequence (P08047 whole entry, looked up): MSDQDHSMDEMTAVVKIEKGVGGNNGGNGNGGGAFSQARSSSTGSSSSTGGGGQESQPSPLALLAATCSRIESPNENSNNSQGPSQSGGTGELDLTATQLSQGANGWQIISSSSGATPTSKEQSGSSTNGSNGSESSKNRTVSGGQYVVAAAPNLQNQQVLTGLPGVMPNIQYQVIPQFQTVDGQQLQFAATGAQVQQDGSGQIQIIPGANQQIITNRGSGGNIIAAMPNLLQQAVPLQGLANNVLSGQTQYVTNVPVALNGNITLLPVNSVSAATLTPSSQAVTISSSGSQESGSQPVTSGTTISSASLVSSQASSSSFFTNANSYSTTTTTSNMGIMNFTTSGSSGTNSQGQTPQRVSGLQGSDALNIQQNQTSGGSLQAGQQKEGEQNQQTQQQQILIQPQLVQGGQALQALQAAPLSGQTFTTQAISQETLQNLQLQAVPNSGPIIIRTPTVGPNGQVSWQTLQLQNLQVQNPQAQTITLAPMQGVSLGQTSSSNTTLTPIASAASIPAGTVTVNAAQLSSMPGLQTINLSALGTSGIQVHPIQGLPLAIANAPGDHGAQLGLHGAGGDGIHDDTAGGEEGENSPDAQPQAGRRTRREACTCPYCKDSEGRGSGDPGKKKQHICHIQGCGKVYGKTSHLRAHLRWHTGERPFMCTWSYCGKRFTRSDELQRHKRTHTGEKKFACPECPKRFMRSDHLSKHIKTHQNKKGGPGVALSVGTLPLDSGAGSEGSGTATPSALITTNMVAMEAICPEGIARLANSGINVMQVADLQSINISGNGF
# UniProt Q13242, sequence (Q13242 whole entry, looked up): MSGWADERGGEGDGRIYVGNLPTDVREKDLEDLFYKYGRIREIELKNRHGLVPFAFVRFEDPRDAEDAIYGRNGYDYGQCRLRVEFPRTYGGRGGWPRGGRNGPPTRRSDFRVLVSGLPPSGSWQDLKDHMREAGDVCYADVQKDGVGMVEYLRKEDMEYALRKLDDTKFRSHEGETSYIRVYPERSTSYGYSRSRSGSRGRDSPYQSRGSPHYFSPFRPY
# UniProt Q01085, sequence (Q01085 whole entry, looked up): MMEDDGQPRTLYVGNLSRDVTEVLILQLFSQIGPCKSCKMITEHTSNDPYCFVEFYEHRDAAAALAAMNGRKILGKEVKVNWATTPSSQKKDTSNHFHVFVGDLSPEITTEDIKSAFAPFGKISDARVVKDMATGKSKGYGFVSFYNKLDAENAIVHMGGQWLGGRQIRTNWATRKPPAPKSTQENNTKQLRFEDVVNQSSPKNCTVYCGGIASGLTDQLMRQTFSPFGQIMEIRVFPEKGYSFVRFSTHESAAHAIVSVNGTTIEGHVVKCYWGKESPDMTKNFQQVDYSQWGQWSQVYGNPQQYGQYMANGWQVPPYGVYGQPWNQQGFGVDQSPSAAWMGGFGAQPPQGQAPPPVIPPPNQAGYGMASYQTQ
# UniProt Q08170, sequence (Q08170 whole entry, looked up): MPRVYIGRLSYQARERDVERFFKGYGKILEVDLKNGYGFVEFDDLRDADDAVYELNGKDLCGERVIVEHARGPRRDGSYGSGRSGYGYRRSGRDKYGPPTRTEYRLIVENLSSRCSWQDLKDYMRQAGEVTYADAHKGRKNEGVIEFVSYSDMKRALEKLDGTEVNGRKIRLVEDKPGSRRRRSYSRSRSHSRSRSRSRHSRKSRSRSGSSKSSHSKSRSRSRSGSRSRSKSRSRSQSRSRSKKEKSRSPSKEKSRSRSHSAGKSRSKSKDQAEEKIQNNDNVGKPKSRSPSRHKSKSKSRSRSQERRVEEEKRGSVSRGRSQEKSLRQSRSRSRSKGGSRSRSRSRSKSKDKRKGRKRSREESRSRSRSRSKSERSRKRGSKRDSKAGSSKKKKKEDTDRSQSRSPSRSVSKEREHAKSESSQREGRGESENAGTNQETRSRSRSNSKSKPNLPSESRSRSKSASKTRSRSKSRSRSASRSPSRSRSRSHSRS
# UniProt P05455, sequence (P05455 whole entry, looked up): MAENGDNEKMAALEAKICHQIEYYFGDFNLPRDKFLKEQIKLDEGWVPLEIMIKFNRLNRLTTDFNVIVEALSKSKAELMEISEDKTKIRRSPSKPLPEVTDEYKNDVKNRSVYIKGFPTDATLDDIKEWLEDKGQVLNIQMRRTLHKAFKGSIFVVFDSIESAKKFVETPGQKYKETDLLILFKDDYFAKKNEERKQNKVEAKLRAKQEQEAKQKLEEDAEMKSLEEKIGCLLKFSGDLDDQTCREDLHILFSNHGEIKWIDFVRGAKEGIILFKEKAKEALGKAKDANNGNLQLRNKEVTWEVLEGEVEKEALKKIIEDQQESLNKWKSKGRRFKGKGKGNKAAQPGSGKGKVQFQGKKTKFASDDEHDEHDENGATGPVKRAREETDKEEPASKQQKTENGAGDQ
# UniProt Q15833, sequence (Q15833 whole entry, looked up): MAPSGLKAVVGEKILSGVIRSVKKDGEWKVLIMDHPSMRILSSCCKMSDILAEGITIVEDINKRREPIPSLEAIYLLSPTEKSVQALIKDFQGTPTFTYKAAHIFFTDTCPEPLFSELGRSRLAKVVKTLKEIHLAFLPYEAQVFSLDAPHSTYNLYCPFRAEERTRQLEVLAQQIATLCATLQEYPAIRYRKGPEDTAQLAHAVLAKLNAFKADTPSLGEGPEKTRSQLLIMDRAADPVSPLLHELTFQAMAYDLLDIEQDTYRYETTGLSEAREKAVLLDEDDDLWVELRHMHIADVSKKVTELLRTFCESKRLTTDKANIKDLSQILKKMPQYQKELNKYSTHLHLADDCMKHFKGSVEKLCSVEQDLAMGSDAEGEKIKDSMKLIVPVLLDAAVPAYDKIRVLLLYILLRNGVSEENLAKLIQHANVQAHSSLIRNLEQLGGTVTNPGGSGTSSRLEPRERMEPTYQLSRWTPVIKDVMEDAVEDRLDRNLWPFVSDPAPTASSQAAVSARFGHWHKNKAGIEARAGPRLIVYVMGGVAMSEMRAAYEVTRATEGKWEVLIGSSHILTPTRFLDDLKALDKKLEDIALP
# UniProt Q9H2G2, sequence (Q9H2G2 whole entry, looked up): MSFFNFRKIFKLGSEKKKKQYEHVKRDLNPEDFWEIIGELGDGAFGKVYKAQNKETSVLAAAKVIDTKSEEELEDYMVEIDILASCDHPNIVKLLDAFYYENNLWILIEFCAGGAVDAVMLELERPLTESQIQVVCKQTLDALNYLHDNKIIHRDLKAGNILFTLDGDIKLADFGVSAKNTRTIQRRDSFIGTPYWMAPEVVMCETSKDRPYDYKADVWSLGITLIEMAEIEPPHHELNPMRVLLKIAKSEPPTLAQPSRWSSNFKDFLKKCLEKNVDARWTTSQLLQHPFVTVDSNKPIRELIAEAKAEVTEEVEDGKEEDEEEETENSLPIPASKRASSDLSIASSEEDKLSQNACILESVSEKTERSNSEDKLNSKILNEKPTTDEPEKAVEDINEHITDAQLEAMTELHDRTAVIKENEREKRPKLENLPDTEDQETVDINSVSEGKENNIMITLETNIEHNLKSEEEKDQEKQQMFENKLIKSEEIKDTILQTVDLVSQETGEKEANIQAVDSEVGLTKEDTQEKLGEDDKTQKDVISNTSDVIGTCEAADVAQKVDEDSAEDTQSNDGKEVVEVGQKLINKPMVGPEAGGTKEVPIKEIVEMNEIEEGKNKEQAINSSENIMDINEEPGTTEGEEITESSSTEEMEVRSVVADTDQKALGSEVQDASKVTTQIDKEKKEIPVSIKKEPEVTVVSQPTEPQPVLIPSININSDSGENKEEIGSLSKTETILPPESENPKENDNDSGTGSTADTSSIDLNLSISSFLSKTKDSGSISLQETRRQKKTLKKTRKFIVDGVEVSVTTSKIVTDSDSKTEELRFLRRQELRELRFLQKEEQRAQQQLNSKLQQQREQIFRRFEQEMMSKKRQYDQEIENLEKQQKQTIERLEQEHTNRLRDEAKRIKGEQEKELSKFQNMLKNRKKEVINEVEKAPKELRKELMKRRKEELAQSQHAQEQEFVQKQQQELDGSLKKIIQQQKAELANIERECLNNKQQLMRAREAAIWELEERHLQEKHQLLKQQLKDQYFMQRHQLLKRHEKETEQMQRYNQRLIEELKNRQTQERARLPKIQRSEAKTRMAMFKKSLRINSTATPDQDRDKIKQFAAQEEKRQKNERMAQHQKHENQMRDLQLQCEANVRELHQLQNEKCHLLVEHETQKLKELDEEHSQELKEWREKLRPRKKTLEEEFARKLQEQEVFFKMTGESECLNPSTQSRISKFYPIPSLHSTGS
# UniProt Q8NBW4, sequence (Q8NBW4 whole entry, looked up): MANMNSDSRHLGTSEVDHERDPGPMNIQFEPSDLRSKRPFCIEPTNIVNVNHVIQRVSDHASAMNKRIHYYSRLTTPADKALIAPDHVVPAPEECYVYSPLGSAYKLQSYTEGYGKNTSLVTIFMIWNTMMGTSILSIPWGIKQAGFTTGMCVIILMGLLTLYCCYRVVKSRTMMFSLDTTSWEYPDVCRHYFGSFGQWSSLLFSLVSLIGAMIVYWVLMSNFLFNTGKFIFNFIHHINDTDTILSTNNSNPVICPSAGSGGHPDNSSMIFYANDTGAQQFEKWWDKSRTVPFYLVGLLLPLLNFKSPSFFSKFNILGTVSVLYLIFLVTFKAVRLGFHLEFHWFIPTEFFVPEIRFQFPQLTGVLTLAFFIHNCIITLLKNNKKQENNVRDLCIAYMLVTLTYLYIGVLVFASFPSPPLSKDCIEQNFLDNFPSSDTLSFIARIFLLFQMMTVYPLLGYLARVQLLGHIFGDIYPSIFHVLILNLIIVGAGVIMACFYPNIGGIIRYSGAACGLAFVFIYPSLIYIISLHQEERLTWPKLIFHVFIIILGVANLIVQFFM
# UniProt Q13247, sequence (Q13247 whole entry, looked up): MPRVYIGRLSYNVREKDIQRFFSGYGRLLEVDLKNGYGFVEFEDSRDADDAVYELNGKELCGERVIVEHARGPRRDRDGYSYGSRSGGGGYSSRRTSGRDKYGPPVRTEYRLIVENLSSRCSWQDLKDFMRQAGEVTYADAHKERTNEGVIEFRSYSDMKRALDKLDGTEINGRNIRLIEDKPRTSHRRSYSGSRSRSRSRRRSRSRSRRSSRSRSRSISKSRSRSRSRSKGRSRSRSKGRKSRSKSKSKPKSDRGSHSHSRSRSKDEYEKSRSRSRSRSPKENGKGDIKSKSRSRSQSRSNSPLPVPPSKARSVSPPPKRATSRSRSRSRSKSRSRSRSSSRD
Target,log2 fold change [1],log2 fold change [2],log2 fold change [3],log2 fold change [4],log2 fold change (entinostat),log2 fold change (vorinostat),log2 fold change (citarinostat),log2 fold change (silmitasertib),log2 fold change [5],log2 fold change [6]
SSB (UniProt P05455),-0.018,-0.181,-0.01,-0.091,0.039,0.085,0.02,-0.035,-0.089,-0.085
TIAL1 isoform 2 (UniProt Q01085),-0.014,-0.026,-0.05,-0.048,-0.005,0.025,-0.002,-0.003,0.003,-0.036
SRSF6 (UniProt Q13247),-0.06,0.038,0.191,0.032,-0.082,0.084,-0.068,-0.254,0.108,-0.299
SLC39A11 (UniProt Q8N1S5),0,-0.027,-0.085,0.024,-0.016,-0.063,-0.059,0.078,,-0.122
SLC27A4 (UniProt Q6P1M0),-0.086,-0.043,-0.034,0.016,-0.024,0,0.043,0.022,-0.073,-0.1
STRN (UniProt O43815),-0.055,0.019,-0.037,0.019,-0.008,0.024,0.028,0,-0.051,-0.031
SP1 (UniProt P08047),-0.017,0.011,0.1,-0.001,-0.005,0.052,-0.057,-0.007,0.088,-0.088
SUPT5H (UniProt O00267),-0.031,-0.049,-0.129,-0.095,0.029,0.043,0.074,0.038,-0.115,-0.028
TK1 (UniProt K7ERV3),-0.127,-0.054,-0.005,0.022,-0.071,-0.003,,-0.039,-0.116,
TACC2 (UniProt O95359),-0.013,-0.027,-0.052,-0.187,0.035,-0.033,0.003,0.116,,-0.073
STXBP2 isoform 3 (UniProt Q15833),-0.084,-0.066,-0.12,-0.051,0.035,0.105,0.046,0.112,0.141,0.036
SYNE2 isoform 2 (UniProt Q8WXH0),-0.229,-0.172,0.087,-0.134,-0.125,0.072,0.053,-0.056,,0.03
SUGP1 (UniProt Q8IWZ8),0,-0.05,-0.073,-0.071,0.054,0.077,0.074,0.101,-0.065,0.045
SLK isoform 2 (UniProt Q9H2G2),-0.314 (active),-0.042,-0.058,-0.014,0.048,0.006,0.074,0.124,0.009,-0.044
SLC38A2 (UniProt Q96QD8),-0.023,-0.046,-0.037,-0.12,0.018,,0.025,0.054,0.014,-0.088
SMG1 (UniProt Q96Q15),-0.073,-0.111,-0.101,-0.073,-0.097,-0.012,0.024,0.142,0.013,-0.187
STARD3 (UniProt Q14849),0.014,0.079,-0.236,-0.073,0.004,-0.021,,0.053,-0.003,
SREK1 isoform 2 (UniProt Q8WXA9),0.194,-0.068,0.03,-0.208,0.012,0.05,0.129,-0.148,0.059,-0.213
TANK (UniProt Q92844),0.076,0.041,-0.035,0.023,-0.001,-0.084,-0.022,0.064,0.028,0.01
SRSF4 (UniProt Q08170),-0.059,0.036,0.196,0.03,-0.002,-0.02,-0.028,-0.005,0.206,-0.228
SLC35A1 (UniProt P78382),-0.05,-0.015,-0.069,0.1,-0.065,,0.047,0.021,0.028,-0.106
SSR3 isoform 2 (UniProt Q9UNL2),-0.056,0.18,-0.056,0.369 (active),-0.04,0,0.068,0,-0.028,-0.114
SLC38A9 (UniProt Q8NBW4),-0.129,0.009,-0.113,-0.025,0.034,0.007,0.004,0.035,-0.044,-0.043
SLC35B4 (UniProt Q969S0),-0.006,-0.052,-0.094,-0.072,-0.002,,-0.009,-0.034,-0.069,-0.06
SRSF9 (UniProt Q13242),0.079,0.17,0.398,0.171,-0.072,0.029,-0.114,0.195,0.245,-0.237
STAT6 (UniProt P42226),-0.07,-0.065,-0.041,-0.268,0.044,0.108,0.061,0.041,-0.047,0.03
TECR (UniProt Q9NZ01),0,-0.071,-0.087,-0.048,0.042,0.064,0.07,0.025,-0.07,-0.056
SPAG9 (UniProt O60271),-0.042,-0.13,-0.123,-0.055,0.034,0.023,0.01,0.038,-0.014,-0.024
SURF1 (UniProt Q15526),-0.007,0.014,-0.176,-0.135,0.077,0.059,0.112,-0.04,-0.031,-0.043
TMBIM6 isoform 2 (UniProt P55061),0.027,-0.119,0.189,-0.015,0.044,,0.05,-0.206,-0.089,-0.067
